The text below walks through data of the supplement of paper PMC6089552.

In the assay the test system is A673/TR/shEF. In words: cell viability (LOESS-normalised, relative to median of negative controls) (log2 ratio); higher = more viable cells (less compound effect), active = hit call of the paper (over 3 MAD below the median). The conditions noted are these: treatment time: 72 h. In outline: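 For three days, A673/TR/shEF Ewing sarcoma cells in 384-well plates (1,500 per well) were treated with library compounds at two or more concentrations or with DMSO controls, after doxycycline had been added or withheld 24 h beforehand to induce EWS-FLI1 shRNA knockdown. Viability was read by CellTiter-Glo luminescence on an Envision reader. The data were LOESS-corrected per plate, divided by the median of negative controls and log2-transformed.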

Setting [1] is: 0.25 µM, library screen: screen1, EWS-FLI1 expression: high (no doxycycline).
Setting [2] is: 0.25 µM, library screen: screen1, EWS-FLI1 expression: low (doxycycline-induced shRNA knockdown).
Where [3] appears, read: 2.5 µM, library screen: screen1, EWS-FLI1 expression: high (no doxycycline).
Where [4] appears, read: 2.5 µM, library screen: screen1, EWS-FLI1 expression: low (doxycycline-induced shRNA knockdown).
[5] abbreviates: 0.25 µM, library screen: screen2, EWS-FLI1 expression: high (no doxycycline).
The mark [6] stands for this setting: 0.25 µM, library screen: screen2, EWS-FLI1 expression: low (doxycycline-induced shRNA knockdown).
Where [7] appears, read: 2.5 µM, library screen: screen2, EWS-FLI1 expression: high (no doxycycline).
Setting [8] is: 2.5 µM, library screen: screen2, EWS-FLI1 expression: low (doxycycline-induced shRNA knockdown).

Hit rate of the full screen: of about 3,200 compounds, about 300 (9.4%) showed activity. The list comes from a sample in which actives are over-represented; it also holds similar structures and randomly drawn compounds. Values without a mark were called inactive.

With `CC(C)CCC[C@@H](C)[C@H]1CC[C@H]2[C@@H]3CC[C@H]4C[C@H](O)CC[C@]4(C)[C@H]3CC[C@]12C`, the “cell viability (log2)” value runs as follows: under setting [1], 0.14; under setting [2], 0.0986; under setting [3], 0.118; under setting [4], 0.0759.
Turning to `O=C(O)/C=C1/CCCc2ccccc2C1O` (configuration not stated), the “cell viability (log2)” value under setting [1] is 0.0671; the “cell viability (log2)” value under setting [2] was 0.163; the “cell viability (log2)” value under setting [5] is 0.165; the “cell viability (log2)” value under setting [6] was 0.0537; the “cell viability (log2)” value under setting [3] is 0.139; the “cell viability (log2)” value under setting [4] was 0.187. The “cell viability (log2)” value was 0.071 under setting [7] and 0.0654 under setting [8].
As for `CC(=O)O[C@@H]1CC2C(C)(C)[C@H](O)C=C[C@]2(C)C2CC[C@@]3(C)[C@H](c4ccoc4)OC(=O)C4OC43[C@@]21C` (some centres not stated), the “cell viability (log2)” value was 0.000168 under setting [1], 0.0262 under setting [2], 0.0677 under setting [3] and 0.0357 under setting [4].
Take `Cc1c(C(=O)O)c(O)cc2c1C(=O)c1c(O)c([C@@H]3O[C@H](CO)[C@@H](O)[C@H](O)[C@H]3O)c(O)c(O)c1C2=O`: the “cell viability (log2)” value is, setting by setting: under setting [1], 0.057; under setting [2], 0.112; under setting [3], 0.0928; under setting [4], 0.184.
Consider `Cc1ccc2nc(NC3=NC(CC(=O)O)C(=O)N3)nc(C)c2c1` (configuration not stated), for which the “cell viability (log2)” value by setting is: under setting [1], 0.016; under setting [2], -0.0194; under setting [3], 0.0679; under setting [4], -0.193.
Consider `CCOc1cccc(=O)c2c(C)[nH]c(C)c12`, for which the “cell viability (log2)” value under setting [1] was 0.0528, the “cell viability (log2)” value under setting [2] is 0.134, the “cell viability (log2)” value under setting [3] is 0.0744 and the “cell viability (log2)” value under setting [4] was 0.088.
Take `CC1=C2C(O)C(=O)OC3CC4C(C)(C)C(=O)CCC4(C)C(CC1)C23C` (configuration not stated): the “cell viability (log2)” value is, setting by setting: under setting [1], 0.149; under setting [2], 0.0333; under setting [3], 0.0817; under setting [4], 0.166.
As for `CO/N=C(\C(=O)N[C@@H]1C(=O)N2C(C(=O)O)=C(CSc3nc(=O)c(=O)[nH]n3C)CS[C@H]12)c1csc(N)n1`, the “cell viability (log2)” value is 0.112 under setting [1]; 0.0388 under setting [2]; 0.21 under setting [5]; 0.115 under setting [6]; 0.082 under setting [3]; 0.12 under setting [4]. The “cell viability (log2)” value is, setting by setting: under setting [7], 0.149; under setting [8], 0.12.
Regarding `CC(=O)Oc1c(Cl)c(C)c2c(c1Cl)OC(=O)c1c(C)c(Cl)c(OC(C)=O)c(Cl)c1O2`, the “cell viability (log2)” value runs as follows: under setting [1], 0.0776; under setting [2], 0.0649; under setting [3], 0.0636; under setting [4], -0.0345.
Turning to `COc1c(-c2coc3cc4c(cc3c2=O)CC(O)C(C)(C)O4)ccc2c1C=CC(C)(C)O2` (configuration not stated), the “cell viability (log2)” value runs as follows: under setting [1], 0.0473; under setting [2], 0.0244; under setting [3], 3e-05; under setting [4], 0.094.
`COc1c2c(cc3occ(-c4ccc5c(c4)OCO5)c(=O)c13)OC(C)(C)C=C2`: the “cell viability (log2)” value was -0.144 (active) under setting [1], 0.05 under setting [2], 0.0889 under setting [3] and 0.0736 under setting [4].
For `CC(C)=CCc1c2c(c3occ(-c4ccc(O)c(O)c4)c(=O)c3c1O)C=CC(C)(C)O2`, in that order: 0.131, 0.0868, 0.0962 and 0.19.
`COc1cc2c(cc1-c1coc3c4c(ccc3c1=O)OC(C)(C)C=C4)OCO2`: the “cell viability (log2)” value reads like this: under setting [1], 0.0979; under setting [2], 0.0365; under setting [3], 0.112; under setting [4], 0.0354.
With `O=c1c(-c2ccc3c(c2)OCO3)coc2cc(O)ccc12`, the “cell viability (log2)” value was 0.113 under setting [1], 0.0865 under setting [2], 0.149 under setting [3] and -2.91 under setting [4].
Take `CC1(C)C=Cc2c(cc3occ(-c4ccc5c(c4)OCO5)c(=O)c3c2O)O1`: the “cell viability (log2)” value under setting [1] is -0.098 (active), the “cell viability (log2)” value under setting [2] was 0.0822, the “cell viability (log2)” value under setting [3] is 0.0137 and the “cell viability (log2)” value under setting [4] is 0.0314.
For `COc1cc2c3cc1Oc1c(OC)c(OC)cc4c1C(Cc1ccc(O)c(c1)Oc1ccc(cc1)CC3N(C)CC2)N(C)CC4` (configuration not stated), the “cell viability (log2)” value under setting [1] is 0.135, the “cell viability (log2)” value under setting [2] was 0.0489, the “cell viability (log2)” value under setting [3] was 0.126 and the “cell viability (log2)” value under setting [4] is -0.0746.
For `CSCCC(N)C(=O)NC(CC(C)C)C(=O)NC(Cc1ccccc1)C(=O)O` (configuration not stated), in that order: 0.145, -0.00633, 0.123 and 0.0328.
`O=c1cc(-c2cccc3c2Sc2ccccc2S3)oc(N2CCOCC2)c1`: the “cell viability (log2)” value is 0.00625 (0.103 µM, library screen: screen3, EWS-FLI1 expression: high (no doxycycline)); 0.00883 (0.103 µM, library screen: screen3, EWS-FLI1 expression: low (doxycycline-induced shRNA knockdown)); -0.0309 (0.308 µM, library screen: screen3, EWS-FLI1 expression: high (no doxycycline)); 0.0146 (0.308 µM, library screen: screen3, EWS-FLI1 expression: low (doxycycline-induced shRNA knockdown)); 0.0133 (0.926 µM, library screen: screen3, EWS-FLI1 expression: high (no doxycycline)); 0.00404 (0.926 µM, library screen: screen3, EWS-FLI1 expression: low (doxycycline-induced shRNA knockdown)). Further, the “cell viability (log2)” value (2.8 µM, library screen: screen3, EWS-FLI1 expression: high (no doxycycline)) is 0.0162; the “cell viability (log2)” value (2.8 µM, library screen: screen3, EWS-FLI1 expression: low (doxycycline-induced shRNA knockdown)) was 0.0289; the “cell viability (log2)” value (8.3 µM, library screen: screen3, EWS-FLI1 expression: high (no doxycycline)) was -0.0501; the “cell viability (log2)” value (8.3 µM, library screen: screen3, EWS-FLI1 expression: low (doxycycline-induced shRNA knockdown)) is 0.00607; the “cell viability (log2)” value (25 µM, library screen: screen3, EWS-FLI1 expression: high (no doxycycline)) was 0.0363; the “cell viability (log2)” value (25 µM, library screen: screen3, EWS-FLI1 expression: low (doxycycline-induced shRNA knockdown)) was -0.0432.
As for `O=c1cc(N2CCOCC2)oc2c(-c3ccccc3)cccc12`, the “cell viability (log2)” value was 0.213 (0.025 µM, library screen: screen1, EWS-FLI1 expression: high (no doxycycline)); 0.0453 (0.025 µM, library screen: screen1, EWS-FLI1 expression: low (doxycycline-induced shRNA knockdown)); 0.204 under setting [1]; 0.0333 under setting [2]; 0.135 under setting [5]; 0.11 under setting [6]. Also, the “cell viability (log2)” value reads like this: under setting [3], -0.134 (active); under setting [4], 0.0932; under setting [7], 0.15; under setting [8], 0.0123; (25 µM, library screen: screen1, EWS-FLI1 expression: high (no doxycycline)) -0.489 (active); (25 µM, library screen: screen1, EWS-FLI1 expression: low (doxycycline-induced shRNA knockdown)) -0.462 (active).
In the case of `O=c1cc(-c2ccccc2)oc2c(O)c(O)ccc12`, the “cell viability (log2)” value reads like this: under setting [1], 0.189; under setting [2], -0.0108; under setting [3], 0.128; under setting [4], 0.0489.
`CC(C)CCC[C@@H](C)[C@H]1CC[C@H]2[C@@H]3CC[C@@H]4C[C@H](O)CC[C@]4(C)[C@H]3CC[C@]12C`: the “cell viability (log2)” value under setting [1] is 0.108, the “cell viability (log2)” value under setting [2] was 0.0181, the “cell viability (log2)” value under setting [3] is 0.105 and the “cell viability (log2)” value under setting [4] was 0.0609.
`CC1CCC2(OC1)OC1CC3C4CCC5C[C@@H](O)CCC5(C)C4=CCC3(C)C1[C@@H]2C` (some centres not stated): the “cell viability (log2)” value under setting [1] is 0.0912, the “cell viability (log2)” value under setting [2] was 0.0387, the “cell viability (log2)” value under setting [3] was 0.0505 and the “cell viability (log2)” value under setting [4] is 0.0779.
In the case of `CCCCCCCCCCCCCCCC(=O)NCC(COP(=O)([O-])OCC[N+](C)(C)C)OC` (configuration not stated), the “cell viability (log2)” value was 0.14 under setting [5], 0.124 under setting [6], 0.166 under setting [7] and 0.0176 under setting [8].
For the compound `CCC(=O)c1ccc2c(c1)N(CC(C)N(C)C)c1ccccc1S2` (configuration not stated), the “cell viability (log2)” value reads like this: under setting [1], 0.0889; under setting [2], 0.155; under setting [3], 0.168; under setting [4], 0.297.
In the case of `Cn1cnc([N+](=O)[O-])c1Sc1ncnc2nc[nH]c12`, the “cell viability (log2)” value is 0.138 (0.025 µM, library screen: screen2, EWS-FLI1 expression: high (no doxycycline)); 0.0997 (0.025 µM, library screen: screen2, EWS-FLI1 expression: low (doxycycline-induced shRNA knockdown)); 0.0615 under setting [1]; 0.0765 under setting [2]; 0.159 under setting [5]; 0.0607 under setting [6]. Also, the “cell viability (log2)” value by setting is: under setting [3], -0.0254; under setting [4], 0.161; under setting [7], -0.0273; under setting [8], 0.0557; (25 µM, library screen: screen2, EWS-FLI1 expression: high (no doxycycline)) -0.337 (active); (25 µM, library screen: screen2, EWS-FLI1 expression: low (doxycycline-induced shRNA knockdown)) 0.03.
